Bioassay records as filed in PubChem.
Hits are enriched below; roughly 7.5% of the tested compounds scored in any of these assays.
HCV inhibitor = HCV inhibition; Potency, µM (doses to about 41.8 µM), hits mostly inhibitors; Huh7.5.1 HCVcc-Cre infection, luciferase reporter, 44 h; 340,000 compounds, 3.4% hits
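Luciferase read-out (15 sec integration) after a 15 min room-temperature substrate step quantifies HCVcc-Cre infection. Cells, 1,000 per well, had compound added 4 h post-plating, then virus at ~0.5 moi, and were cultured 44 h.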
HCMV antiviral = blocks human cytomegalovirus replication | HFF cells, HCMV-luciferase reporter, 72 h; active compounds read low | activity change, negative = inhibition, % at 57.5 µM | 410,000 compounds, 4.5% hits; in the data active = activity change below about -60%; inconclusive = no clear call, values can overlap the other calls; inactive = above about -39%
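HFF cells seeded 16 h at 37C, treated with compounds, infected with luciferase-reporter HCMV at MOI 1 PFU/cell; luciferase read at 72 h post infection, normalized to buffer-only and Salinomycin controls.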
Vaccinia Venus = inhibitors of vaccinia virus (Venus reporter) | Potency, µM (doses to about 36.5 µM), usual class: inhibitors | Vaccinia virus Venus reporter expression, fluorescence | 330,000 compounds, 0.46% hits | AID 720580; calls by dose curve; tested in A549 cells; also: nearly all actives have a fitted effect of over 30% in size
Giardia FBPA inh = Giardia lamblia aldolase inhibition; purified Giardia FBPA; 290,000 compounds, 0.71% hits; A8B2U2; Potency, µM (doses to about 59.6 µM), hits mostly inhibitors; also: nearly all actives have a fitted effect of over 55% in size
Target sequence (A8B2U2 whole entry, looked up): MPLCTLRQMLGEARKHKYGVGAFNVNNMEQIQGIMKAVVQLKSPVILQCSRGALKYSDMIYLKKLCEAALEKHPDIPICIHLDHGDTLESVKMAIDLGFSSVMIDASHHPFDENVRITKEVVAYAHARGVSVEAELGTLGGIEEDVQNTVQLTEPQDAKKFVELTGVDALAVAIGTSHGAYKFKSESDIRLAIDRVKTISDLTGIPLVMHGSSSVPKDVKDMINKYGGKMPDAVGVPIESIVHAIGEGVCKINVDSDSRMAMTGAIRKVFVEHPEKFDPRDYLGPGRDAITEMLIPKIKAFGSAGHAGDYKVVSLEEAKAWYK
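40 nM FBPA preincubated 10 min at RT with compound (up to 57.5 uM final), then substrate plus GAPDH/TPI/NAD/arsenate coupling and diaphorase/resazurin added. Fluorescence read after 20 min at RT, 525/598 nm.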
VACV mCherry inh = vaccinia inhibition (mCherry reporter); Potency, µM (titrated, usually from 36.5 µM), actives largely listed as inhibitors; 310,000 compounds, 0.63% hits; Vaccinia virus mCherry reporter infection, fluorescence; AID 720579; calls by dose curve; tested in A549 cells; also: nearly all actives have a fitted effect of over 35% in size
FMDV inh = blocks foot and mouth disease virus. FMDV antiviral cell-based qHTS. Potency, µM (series often up to 57.9 µM), actives largely listed as inhibitors. 410,000 compounds, 1.2% hits. AID 1159524; calls by dose curve; tested in HEK293T cells; also: read-out not given here; nearly all actives have a fitted effect of over 45% in size
Hits are given with their value; n = inactive; u = inconclusive; x = no result given. Unless noted, calls follow the shape of the dose curve; as a rule, active = well fitted curve in the direction sought with a large enough effect; inconclusive = small, poorly fitted or top-dose-only effect, or another doubt; inactive = no such curve, though single readings can be large; an effect the other way counts as inactive or inconclusive.

SMILES | HCV inhibitor | HCMV antiviral | Vaccinia Venus | Giardia FBPA inh | VACV mCherry inh | FMDV inh
CCN(Cc1ccncc1)C(=O)c1cc(COc2ccc(C)c(C)c2)on1 | u | -74 | n | x | n | n
Clc1nc(Nc2ccc(N3CCOCC3)cc2)c2ccccc2n1 | u | -71.7 | n | n | n | u
COc1ccc2c(c1)C(c1cccs1)=NNC(c1ccncc1)=N2 | 11µM | n | x | n | x | n
O=C(COCc1cc(-c2ccco2)on1)Nc1cccc(Cl)c1Cl | x | n | n | x | n | n
COc1ccc(OC)c(Nc2cc(C(=O)NCCCN3CCOCC3)c3ccccc3n2)c1 | u | n | n | n | u | n
COc1ccc(-c2nc(CSCC(=O)N3CCN(c4ccccc4F)CC3)c(C)o2)cc1 | x | u | u | x | u | 32µM
CCCCN(CC)CCCNC(=O)C1CCN(c2nc3ccc(CC)cc3s2)CC1 | x | -98 | n | x | n | n
COc1ccc(C2(c3ccc(OC)cc3)NC(=O)N(CC(=O)N(C)C)C2=O)cc1 | n | n | n | n | n | n
Cc1ccc(-n2c(N)c(C(=O)N3CCOCC3)sc2=S)cc1 | u | n | x | n | x | n
CCc1cc2ccccc2nc1Cl | n | n | n | n | n | n
COc1ccc([C@@H]2[C@@H](C(=O)N3CCOCC3)CC(=O)N2C(=O)C2CC2)cc1 | x | n | x | x | x | x
COc1ccc(NC(=O)c2c(NCc3ccc(C)o3)sc3c2CCC(C)C3)c(OC)c1 (centres undefined) | x | n | n | x | n | n
O=C(O)c1cc(N=Cc2c(O)c3ccccc3oc2=O)ccc1O | n | u | x | n | x | n
CC(=O)N(CN1C(=O)CCC1=O)c1ccc(Cl)c(Cl)c1 | n | -66 | x | n | x | 11µM
CC(NC(=O)OCc1ccccc1)C(=O)Oc1cc2oc(=O)cc(-c3ccccc3)c2cc1Cl (centres undefined) | n | -94 | n | n | n | n
O=C1Cc2c(-c3ccccc3)cc(-c3cccc(Cl)c3)nc2-c2ccccc2N1 | u | n | n | x | n | n
NC(Cc1ccc(O)cc1)C(=O)NN=Cc1ccccc1O (centres undefined) | x | n | x | x | x | x
COc1cc(CNc2ccc3[nH]c(=O)[nH]c3c2)ccc1OCc1ccccc1F | u | u | u | n | u | n
COc1cc2nc(N3CCCN(C)CC3)nc(NC3CCCCC3)c2cc1OC | x | x | u | x | n | x
Cc1ccc(C(CC(=O)Nc2cc(C)cc(C)c2)N2Cc3ccccc3C2=O)cc1 (centres undefined) | x | n | n | x | n | n
CCC(=O)Nc1ccc(C(=O)CN2C(=O)NC3(CCOc4ccccc43)C2=O)cc1 (centres undefined) | n | n | x | x | x | n
O=S1(=O)[C@H]2C[C@H](CO)O[C@@]2(CO)CN1Cc1ccc(-c2ccc(F)cc2)cc1 | 11µM | n | n | x | n | n
CC12CCC(=O)C=C1CCC1C2CCC2(C)C1CC1C3C(=O)N(Cc4ccccc4)C(=O)C3CC(=O)C12 (centres undefined) | u | n | n | x | n | n
Cc1cc(C(=O)N2CCCC(C)(C(=O)NS(=O)(=O)C3CC3)C2)n(C(C)(C)C)n1 (centres undefined) | x | n | n | x | n | n
O=C1NC2=C(C(=O)CCC2)C(c2cccc([N+](=O)[O-])c2)N1 (centres undefined) | n | n | n | n | n | n
SMILES | HCV inhibitor | HCMV antiviral | Vaccinia Venus | Giardia FBPA inh | VACV mCherry inh | FMDV inh
CCCSc1nc2c(cnn2-c2ccc(C)cc2)c(=O)[nH]1 | n | u | 28µM | n | u | n
CCc1c(C(=O)Nc2ccncc2)csc1C | u | -100 | x | n | x | u
COc1ccc(SCC(=O)c2cc(C)c(OC(=S)N(C)C)c(C)c2)cc1 | u | n | n | n | n | n
Cn1c(/N=C/c2c(O)ccc3ccccc23)nc2ccccc21 | n | -84.8 | x | 0.706µM | x | n
Cc1scc(C(=O)NNC(=S)NC(C)c2ccccc2)c1C (centres undefined) | n | -78 | n | n | n | n
ClCc1cc2ccccc2nc1Cl | u | n | n | n | n | 28µM
O=C(COC(=O)c1ccc(Cl)nc1)NCCc1ccccc1 | n | n | x | x | x | n
Cc1cc(Cl)c2oc(C(=O)NCCC3CCCCO3)c(C)c2c1 (centres undefined) | 25.1µM | n | n | x | n | n
COc1ccc(C(=O)NC(Nc2ccccc2)C(Cl)(Cl)Cl)cc1 (centres undefined) | 7.9µM | u | x | n | x | n
COc1ccccc1CN1CCC2(CCC(CNC(=O)c3ccccc3N(C)C)O2)CC1 (centres undefined) | x | x | n | x | n | n
Fc1ccccc1COc1ccc(Br)cc1CNCc1ccncc1 | n | n | n | n | n | 31.6µM
CCNc1nc(NCc2ccccc2)nc(SCC(N)=O)n1 | n | u | n | n | n | n
COC1=C(C)C(=O)C2=C(C1=O)C(CO)N1C(C#N)C3CC4C(C1C2N1CCOC41)N3C (centres undefined) | x | -99.2 | u | x | u | u
CN(Cc1ccccc1)C(=O)c1cccc(NC(=O)Cc2ccc(NC(=O)C3CCN(C(=O)CCc4ccccc4)CC3)cc2)c1 | 2.24µM | -91.3 | u | x | u | 17.8µM
CCc1cc2c(-c3ccccc3)cc(=O)oc2cc1OC(C)C(=O)O (centres undefined) | n | n | x | n | x | n
CCOc1ccccc1NC(=O)C(=O)N/N=C/c1cc(Br)ccc1O | 6.3µM | -101 | n | n | u | n
COc1cccc(OC)c1C1=NCC(=O)Nc2c1oc1ccc(Br)cc21 | u | -95 | u | n | u | n
CCOc1ccc(C(=O)O/N=C(\N)c2ccccn2)cc1OCC | 13µM | n | x | x | x | n
CCn1c2ccccc2c2cc(/C=N/NC(=O)c3ccccc3C)ccc21 | 5.62µM | n | u | n | u | n
